Out of some 400,000 compounds screened, about 3,700 (0.93%) were called active. Not shown: some 3% with an inconclusive outcome. The rule behind the calls is not given here. Only a selection was taken, and actives are over-represented in it overall.

The target in the experiment is T1, Vitamin D3 receptor (Homo sapiens) (UniProt P11473).
T1 sequence (whole entry): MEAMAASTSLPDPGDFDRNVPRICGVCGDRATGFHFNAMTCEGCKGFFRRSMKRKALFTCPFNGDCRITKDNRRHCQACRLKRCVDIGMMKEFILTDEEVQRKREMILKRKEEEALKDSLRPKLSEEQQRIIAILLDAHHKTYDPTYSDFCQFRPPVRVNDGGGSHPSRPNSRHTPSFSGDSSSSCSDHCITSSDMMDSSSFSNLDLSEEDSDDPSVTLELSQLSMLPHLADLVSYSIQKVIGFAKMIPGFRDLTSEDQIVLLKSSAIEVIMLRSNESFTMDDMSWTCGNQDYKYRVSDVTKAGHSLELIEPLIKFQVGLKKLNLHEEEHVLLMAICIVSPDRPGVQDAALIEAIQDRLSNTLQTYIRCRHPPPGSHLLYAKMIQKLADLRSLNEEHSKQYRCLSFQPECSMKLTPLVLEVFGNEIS
Description: Inhibitors of the vitamin D receptor (VDR): qHTS. [Related pubchem assays (depositor defined):AID504855]. Format: functional.
As for `Cl[Te]1(Cl)OCCO1`, the Potency is 3.16 µM (active).

For the origin of these results see ChEMBL document CHEMBL1201862, “PubChem BioAssay data set” (2004).
